Inconclusive results are not listed. Active and inactive are the calls of the source. Calls follow the shape of the dose curve; as a rule, active = well fitted curve in the direction sought with a large enough effect; inconclusive = small, poorly fitted or top-dose-only effect, or another doubt; inactive = no such curve, though single readings can be large; an effect the other way counts as inactive or inconclusive.
How the values were obtained:
[1] = Cellular Toxicity (caspase-3) Mesangial (AID 660); conditions: mesangial cells, normalized: DMSO 0%, 100 µM tamoxifen 100%; at 91.7 µM (top of the series);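 also: combined caspase 3 and 7 activity read by Caspase-Glo luminescence; cells exposed to compound for 16 h before the caspase read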
Outline: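 Mesangial cells, 1000/well, 5 h settle at 37 °C; compound 16 h, 37 °C; Caspase-Glo 3/7 reagent 20 min RT; luminescence. Norm.: DMSO = 0%, tamoxifen 100 uM = 100%. AC50, Hill fit.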

[2] = Cellular Toxicity (caspase-3) SK-N-SH (AID 661);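 also: 0% = DMSO basal and 100% = 10 µM staurosporine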
Outline: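 Human neuroblastoma SK-N-SH, 1500 cells/well, 5 hr pre-incubation, then compound 16 hr, 37 °C. Caspase-Glo 3/7 reagent, 1 hr RT, luminescence. Norm. to DMSO/10 uM staurosporine; Hill-fit AC50.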

[3] = Cellular Toxicity (caspase-3) H-4-II-E (AID 663); conditions: H-4-II-E rat hepatoma, scaled: DMSO 0%, 100 µM tamoxifen 100%; at 92.2 µM (top of the series);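 also: cells exposed to compound for 16 hr before readout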
Outline: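 Luminescence from caspase-cleaved aminoluciferin substrate, read 20 min after reagent addition, reports caspase 3/7 activation in rat H-4-II-E cells after 16 hr compound exposure. Normalized to DMSO (basal) and 100 uM tamoxifen (100%); AC50 from Hill fits.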

[4] = Cellular Toxicity (caspase-3) Hek293 (AID 664); conditions: HEK293 caspase-3 activation, DMSO = 0%, 100 µM tamoxifen = 100%; at 92.2 µM (top of the series);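 also: cells exposed to compound for 16 h at 37 °C before readout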
Outline: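 Cells plated, 5 hr at 37 °C; compounds added; 16 hr at 37 °C; Caspase-Glo 3/7 reagent, 20 min RT; luminescence read. Activation expressed relative to DMSO and 100 uM tamoxifen, AC50 by Hill model.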

[5] = Cellular Toxicity (caspase-3) N2a (AID 665);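 also: compound exposure lasted 16 h at 37 °C before readout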
Outline: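 N2a cells, 1500/well, 5 h settle at 37 °C; cpd 16 h, 37 °C; Caspase-Glo 3/7, 1 h RT; luminescence. Norm: DMSO = 0, 10 uM staurosporine = 100%. AC50, Hill fit.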

[6] = Cellular Toxicity (caspase-3) NIH 3T3 (AID 666);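 also: 0% = DMSO basal and 100% = 100 µM tamoxifen stimulation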
Outline: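 Luminescence from aminoluciferin released by caspase-3/7 cleavage of a peptide substrate served as read-out. Mouse fibroblast NIH 3T3 cells were exposed to compounds over a concentration range for 16 hours, and AC50 values came from standard Hill modelling.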

[7] = biological target: Cytochrome P450 3A4 (Homo sapiens) (UniProt P08684); test: qHTS Assay for Inhibitors and Substrates of Cytochrome P450 3A4 (AID 884); also: % is scaled to controls: 0 for no effect and ±100 for the full control effect; nearly all actives have a fitted effect of over 50% in size
Outline: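 20 nM human CYP3A4 with 25 uM Luciferin-PPXE (at KM) in 200 mM KPO4, preincubated 10 min with compound; NADPH regeneration started a 60 min RT reaction. Luciferin detected by luminescence, normalized to 57 uM ketoconazole as full inhibition.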

[8] = Cell Viability - LYMP2-001 (AID 921);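 also: cells exposed to compound for 24 h at 37 °C; 0% = DMSO only and full inhibition = tetraoctylammonium bromide control wells; nearly all actives have a fitted effect of over 70% in size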
Outline: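 qHTS, 1536-well; lymphoblastoid cells, 24 hr compound, 37 C; ATP by CellTiter-Glo, 30 min RT; luminescence; Hill-fit AC50.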

[9] = Cellular Toxicity (caspase-3) Renal Proximal Tubule (AID 667); conditions: Potency: caspase-3 activation;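 also: cells exposed to compound for 16 hours at 37 °C before detection; 0% = DMSO basal and 100% = 10 µM staurosporine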
Outline: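 In qHTS format, rat primary proximal tubule cells seeded at 1000 per well are exposed to compounds for 16 hours at 37 °C. An increase in Caspase-Glo 3/7 luminescence indicates caspase activation.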

Cytochrome P450 3A4 (Homo sapiens), sequence (P08684 whole entry, looked up): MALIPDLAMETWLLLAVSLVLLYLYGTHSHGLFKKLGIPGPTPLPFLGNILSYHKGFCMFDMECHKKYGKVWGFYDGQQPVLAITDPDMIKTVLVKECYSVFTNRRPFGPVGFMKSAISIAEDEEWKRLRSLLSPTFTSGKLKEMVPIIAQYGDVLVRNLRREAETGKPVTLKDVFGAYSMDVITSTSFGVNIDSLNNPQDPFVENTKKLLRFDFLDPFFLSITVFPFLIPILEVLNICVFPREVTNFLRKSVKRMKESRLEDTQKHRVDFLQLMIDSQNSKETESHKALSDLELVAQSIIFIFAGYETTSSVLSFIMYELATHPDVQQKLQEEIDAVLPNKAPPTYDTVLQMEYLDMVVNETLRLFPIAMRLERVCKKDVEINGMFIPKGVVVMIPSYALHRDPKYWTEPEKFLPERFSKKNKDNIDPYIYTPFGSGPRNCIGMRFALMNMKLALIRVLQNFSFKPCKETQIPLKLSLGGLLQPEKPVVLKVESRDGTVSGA

CN(C)c1cccc(O)c1
inactive: caspase-3 activation [1] 1.93% | outcome [2] | caspase-3 activation [3] 2.04% | caspase-3 activation [4] 0.706% | outcome [5] | outcome [6] | Potency [7] | Potency [8]

CC(C)(C)OCC1CO1 (configuration not stated)
inactive: caspase-3 activation [1] 0.391% | outcome [2] | caspase-3 activation [3] 0.741% | caspase-3 activation [4] 2.04% | outcome [5] | outcome [6] | Potency [7] | Potency [8]

CCC(C)(C)C
inactive: caspase-3 activation [1] 0.949% | outcome [2] | caspase-3 activation [3] -0.587% | caspase-3 activation [4] -1.96% | outcome [5] | outcome [6] | Potency [7] | Potency [8]

ON=C1CCCCC1
inactive: caspase-3 activation [1] 0.894% | outcome [2] | caspase-3 activation [3] 1.35% | caspase-3 activation [4] 2.27% | outcome [5] | outcome [6] | Potency [9] | Potency [8]

CCCCCCCCCCCCOCC1CO1 (configuration not stated)
inactive: caspase-3 activation [1] 1.85% | outcome [2] | caspase-3 activation [3] 3.02% | caspase-3 activation [4] 2.47% | outcome [5] | outcome [6] | Potency [7] | Potency [8]

CC/C=C1/OC(=O)c2ccccc21
inactive: caspase-3 activation [1] 0.157% | outcome [2] | caspase-3 activation [3] 0.49% | caspase-3 activation [4] 1.13% | outcome [5] | outcome [6] | Potency [9] | Potency [8]

CCCCC(CC)CO (configuration not stated)
inactive: caspase-3 activation [1] -0.254% | outcome [2] | caspase-3 activation [3] 1.2% | caspase-3 activation [4] 1.6% | outcome [5] | outcome [6] | Potency [7] | Potency [8]

[O-]/[N+](=N\O)c1ccccc1
inactive: caspase-3 activation [1] -1.07% | outcome [2] | caspase-3 activation [3] -1.1% | caspase-3 activation [4] 2.95% | outcome [5] | outcome [6] | Potency [9] | Potency [8]

CC(O)CC(C)O (configuration not stated)
inactive: caspase-3 activation [1] 0.0132% | outcome [2] | caspase-3 activation [3] 1.09% | caspase-3 activation [4] -0.296% | outcome [5] | outcome [6] | Potency [9] | Potency [8]

O=C(O)c1ccccc1Cl
inactive: caspase-3 activation [1] -0.834% | outcome [2] | caspase-3 activation [3] 0.73% | caspase-3 activation [4] -0.14% | outcome [5] | outcome [6] | Potency [7] | Potency [8]

CC(=O)C1(C)CC2=C(CCCC2(C)C)CC1C (configuration not stated)
inactive: caspase-3 activation [1] 1.57% | outcome [2] | caspase-3 activation [3] 1.88% | caspase-3 activation [4] 2.01% | outcome [5] | outcome [6] | Potency [9] | Potency [8]

O=C(O)CN(CC(=O)O)CC(=O)O
inactive: caspase-3 activation [1] 1.04% | outcome [2] | caspase-3 activation [3] 2.27% | caspase-3 activation [4] 0.365% | outcome [5] | outcome [6] | Potency [7] | Potency [8]

CC=C(Cl)Cl
inactive: caspase-3 activation [1] -0.275% | outcome [2] | caspase-3 activation [3] 0.108% | caspase-3 activation [4] 0.136% | outcome [5] | outcome [6] | Potency [7]

CC(=O)OC(C)C
inactive: caspase-3 activation [1] 0.284% | outcome [2] | caspase-3 activation [3] 0.45% | caspase-3 activation [4] 0.887% | outcome [5] | outcome [6] | Potency [7] | Potency [8]

Cc1cccc(C)c1O
inactive: caspase-3 activation [1] -0.0557% | outcome [2] | caspase-3 activation [3] -0.375% | caspase-3 activation [4] -3.44% | outcome [5] | outcome [6] | Potency [7] | Potency [8]

CCCOCC(C)O (configuration not stated)
inactive: caspase-3 activation [1] 0.289% | outcome [2] | caspase-3 activation [3] -0.784% | caspase-3 activation [4] -1.05% | outcome [5] | outcome [6] | Potency [9] | Potency [8]

CC(=O)OCCC(C)C
inactive: caspase-3 activation [1] 0.804% | outcome [2] | caspase-3 activation [3] -0.942% | caspase-3 activation [4] -0.0363% | outcome [5] | outcome [6] | Potency [9] | Potency [8]

Nc1cccc(S(=O)(=O)O)c1
inactive: caspase-3 activation [1] -0.0111% | outcome [2] | caspase-3 activation [3] -0.597% | caspase-3 activation [4] -1.89% | outcome [5] | outcome [6] | Potency [7] | Potency [8]

CCc1ccccc1
inactive: caspase-3 activation [1] -1.29% | outcome [2] | caspase-3 activation [3] 1.3% | caspase-3 activation [4] -0.962% | outcome [5] | outcome [6] | Potency [9] | Potency [8]

FC(F)(F)c1ccccc1Cl
inactive: caspase-3 activation [1] 1.05% | outcome [2] | caspase-3 activation [3] 0.997% | caspase-3 activation [4] -1.13% | outcome [5] | outcome [6] | Potency [9] | Potency [8]

CC(=O)Nc1ccc(C)cc1
inactive: caspase-3 activation [1] 0.522% | outcome [2] | caspase-3 activation [3] 0.606% | caspase-3 activation [4] 0.349% | outcome [5] | outcome [6] | Potency [9] | Potency [8]

CNc1ccccc1
inactive: caspase-3 activation [1] 1.7% | outcome [2] | caspase-3 activation [3] 0.262% | caspase-3 activation [4] -1.03% | outcome [5] | outcome [6] | Potency [9] | Potency [8]

O=CNc1ccccc1
inactive: caspase-3 activation [1] -0.303% | outcome [2] | caspase-3 activation [3] 0.272% | caspase-3 activation [4] 1.41% | outcome [5] | outcome [6] | Potency [7] | Potency [8]

C=CCOC(=O)COCCC(C)C
inactive: caspase-3 activation [1] -0.0239% | outcome [2] | caspase-3 activation [3] -0.913% | caspase-3 activation [4] -2.01% | outcome [5] | outcome [6] | Potency [7] | Potency [8]

CSCCC=O
inactive: caspase-3 activation [1] 0.0965% | outcome [2] | caspase-3 activation [3] -0.467% | caspase-3 activation [4] -2.79% | outcome [5] | outcome [6] | Potency [7] | Potency [8]

CCCCC(CC)COC(=O)CCCCC(=O)OCC(CC)CCCC (configuration not stated)
inactive: caspase-3 activation [1] 0.289% | outcome [2] | caspase-3 activation [3] -0.0264% | caspase-3 activation [4] 0.675% | outcome [5] | outcome [6] | Potency [9] | Potency [8]

CCCCCCO
inactive: caspase-3 activation [1] 0.267% | outcome [2] | caspase-3 activation [3] 0.291% | caspase-3 activation [4] 0.42% | outcome [5] | outcome [6] | Potency [9] | Potency [8]

Cc1cc(C)c(N)cc1C
inactive: caspase-3 activation [1] -0.153% | outcome [2] | caspase-3 activation [3] -1.64% | caspase-3 activation [4] 2.78% | outcome [5] | outcome [6] | Potency [9] | Potency [8]

c1ccc2c(c1)ccc1ncccc12
inactive: caspase-3 activation [1] -0.196% | outcome [2] | caspase-3 activation [3] 0.297% | caspase-3 activation [4] 1.59% | outcome [5] | outcome [6] | Potency [9] | Potency [8]

Cc1cscn1
inactive: caspase-3 activation [1] 0.991% | outcome [2] | caspase-3 activation [3] 0.996% | caspase-3 activation [4] 1.04% | outcome [5] | outcome [6] | Potency [9] | Potency [8]

Nc1nc(CC(=O)O)cs1
inactive: caspase-3 activation [1] 0.647% | outcome [2] | caspase-3 activation [3] 0.956% | caspase-3 activation [4] -1.7% | outcome [5] | outcome [6] | Potency [7] | Potency [8]

CC#N
inactive: caspase-3 activation [1] 1.61% | outcome [2] | caspase-3 activation [3] 0.385% | caspase-3 activation [4] 1.27% | outcome [5] | outcome [6] | Potency [7] | Potency [8]

Nc1c(Cl)cc(Cl)cc1Cl
inactive: caspase-3 activation [1] 0.75% | outcome [2] | caspase-3 activation [3] 2.86% | caspase-3 activation [4] -0.377% | outcome [5] | outcome [6] | Potency [7] | Potency [8]

CCOCCOCC
inactive: caspase-3 activation [1] 0.404% | outcome [2] | caspase-3 activation [3] 1.77% | caspase-3 activation [4] 4.51% | outcome [5] | outcome [6] | Potency [7] | Potency [8]

CCCCCCC=O
inactive: caspase-3 activation [1] -0.687% | outcome [2] | caspase-3 activation [3] 1.06% | caspase-3 activation [4] -2.62% | outcome [5] | Potency [7] | Potency [8]

CCOCCO
inactive: caspase-3 activation [1] -0.559% | outcome [2] | caspase-3 activation [3] -0.494% | caspase-3 activation [4] -0.913% | outcome [5] | Potency [9]

Cc1ccccc1C(N)=O
inactive: caspase-3 activation [1] 2.19% | outcome [2] | caspase-3 activation [3] 1.38% | caspase-3 activation [4] 3.64% | outcome [5] | outcome [6] | Potency [7] | Potency [8]

O=Cc1c(Cl)cccc1Cl
inactive: caspase-3 activation [1] -0.583% | outcome [2] | caspase-3 activation [3] 5.93% | caspase-3 activation [4] 1.92% | outcome [5] | Potency [9] | Potency [7] | Potency [8]

O=C(O[C@@H](C(=O)O)[C@@H](OC(=O)c1ccccc1)C(=O)O)c1ccccc1
inactive: caspase-3 activation [1] 0.793% | outcome [2] | caspase-3 activation [3] 0.201% | caspase-3 activation [4] -0.248% | outcome [5] | Potency [7] | Potency [8]

Reference: PubChem BioAssay (NCATS)
